Source: PubChem BioAssay AID2315 (National Center for Advancing Translational Sciences (NCATS), 2010)
About 27,000 (9.3%) of roughly 290,000 compounds were called active. Shown is part of a subset that was picked to be rich in actives. A number with no mark means an inactive call. Cut-off read from the data, not from the text of the source: active = inhibition mostly above about 28% (no sharp cut-off); inactive = mostly below about 43%.

Assay: A qHTS for Small Molecule Inhibitors of Shiga Toxin; note: 0% is about no effect
Conditions: Vero cells, Shiga toxin protein synthesis inhibition reporter; at 38.7 µM, hits give high values

Row | SMILES | inhibition
1 | O=C(NCc1cccs1)c1ccc(CS(=O)Cc2ccccc2Cl)o1 (configuration not stated) | -8.99%
2 | CC(NC(=O)COc1cccnc1[N+](=O)[O-])c1ccc(Cl)cc1Cl (configuration not stated) | -9.36%
3 | CN(C)CCN=c1cc(-c2ccccc2)oc2ccc(Cl)cc12 | 129% (active)
4 | C=CCOc1ccc(/C=C/C(=O)OCC(=O)NC2CCCCCC2)cc1 | 1.6%
5 | COCCNC(=O)COc1ccc(C)c(C)c1 | 20.4%
6 | COc1ccc(-c2noc(CN(C)S(=O)(=O)c3ccc(C)cc3)n2)cc1 | -3.7%
7 | CCCC[C@H]1COCCS(=O)(=O)N1Cc1cccc(Cl)c1 | -0.556%
8 | Cc1cc(CN(C)C(=O)c2cc(COc3ccc(C)c(C)c3)on2)n[nH]1 | 59.9% (active)
9 | NS(=O)(=O)c1ccc(NC(=S)NC(=O)c2cccnc2)cc1 | -16%
10 | O=C(Nn1cnc2ccccc2c1=O)c1ccc(F)cc1Cl | 71.8% (active)
11 | Cc1onc(-c2ccccc2Cl)c1C(=O)OCC(=O)c1ccccc1 | 71.6% (active)
12 | CSc1nnc(CNC(=O)c2ccccc2)n1-c1ccc(F)cc1 | -6.7%
13 | CCOC(=O)C1(CCOc2ccccc2)CCN(Cc2ccc(C#CCCO)cc2)CC1 | -10.3%
14 | O=C(Nc1cccc(NC(=O)c2ccccc2[N+](=O)[O-])c1)c1ccccc1Cl | 30.9%
15 | CCCN1CCC(=O)N(C(CSc2ccc(OC)cc2)Cc2ccccc2)CC1 (configuration not stated) | -5.53%
16 | CNc1ccc(NC(C)=O)cc1[N+](=O)[O-] | -5.19%
17 | Cc1cnc(NC(=O)CSc2c(Cl)cccc2Cl)s1 | 24.3%
18 | COc1ccc(/C=C/C(=O)c2ccc(OC)cc2O)cc1 | 42.2% (active)
19 | O=C(Oc1ccc([N+](=O)[O-])cc1)c1ccc2ccccc2n1 | -35.6% (active)
20 | CC(C)(C)c1ccc(C(CC(=O)O)NS(=O)(=O)Cc2ccccc2)cc1 (configuration not stated) | 17%
21 | COc1cccc(-c2cccc(NC(=O)C3CCN(C4CCC4)CC3)c2)c1 | -10.9%
22 | COc1ccc(OC)c(S(=O)(=O)n2c([N+](=O)[O-])cnc2C)c1 | -7.62%
23 | Cc1ccc(-c2noc(CN3CCN(Cc4ccccc4)CC3)n2)cc1 | 41.3%
24 | O=C(NNC(=O)c1cccnc1)Nc1ccccc1 | 2.5%
25 | Cn1cncc1COC(=O)c1ccc(Cl)cc1 | 0.74%
26 | CCC(C)N(C)C1CCN(C(=S)Nc2ccc(OC)cc2)CC1 (configuration not stated) | -9.08%
27 | CC(=NCc1ccco1)C1=C(O)c2ccccc2C1=O | 31.2%
